PolyA inh – polyadenylation inhibitors in yeast reporter cells, primary screen, luminescence, S. cerevisiae. activity score, % at 12 µM. AID 1875, 2009. S. cerevisiae SKY197-pL101 polyadenylation reporter, beta-gal luminescence; efflux-impaired pdr1/pdr3 knockout yeast; score 100 = 6 SD above DMSO. 0.02% of 300,000 active;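 active means lowest replicate activity score at least 50, where 100 means six control SD above control mean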;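 further: yeast exposed to compound for 9 h at 30 °C; higher score means more reporter readthrough which indicates perturbed polyadenylation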
EBNA-1 inh – EBNA-1 DNA-binding inhibitors, primary screen, biochemical, fluorescence polarization; inhibition, % at 14.8 µM; 0.34% of 300,000 active; AID 1950, 2009; in the data active means inhibition above about 28%
NALP1 yeast inh – NALP1 inflammasome inhibitors in reconstituted yeast, colorimetric, S. cerevisiae, triplicate retest | inhibition, % at 10 µM | 0.61% of 280,000 active | S. cerevisiae NALP1/ASC/caspase-1 growth, X-gal OD620, 72 h; in the data active means inhibition mostly above about 24%, no sharp cut-off; inactive means mostly below about 32%
NALP3 yeast inh – NALP3 inflammasome inhibitors in reconstituted yeast, primary screen, luminescence, uHTS; AID 2825, 2010; 0.39% of 330,000 active; inhibition, % at 10 µM; Yeast reconstituted NLRP3/ASC/caspase-1, beta-gal luminescence, 24 h;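 active means inhibition of 50% or more; inactive means inhibition below 50%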;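 further: plate controls were induced DMSO wells for no effect and uninduced yeast grown without galactose for full effect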
dFosB act-1 – activators of delta FosB homodimer, primary screen, biochemical, fluorescence polarization, TAMRA-CDK5 oligo, single point; Protein FosB (Mus musculus), P13346; purified delta FosB; percent of positive-control signal above neutral wells; activation, % at 25 µM; 0.99% of 340,000 active;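 active means mean activation above about 17%, with every replicate also reaching it, limit read from the data, passing the limit was not always enough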
Target sequence (P13346 whole entry, looked up): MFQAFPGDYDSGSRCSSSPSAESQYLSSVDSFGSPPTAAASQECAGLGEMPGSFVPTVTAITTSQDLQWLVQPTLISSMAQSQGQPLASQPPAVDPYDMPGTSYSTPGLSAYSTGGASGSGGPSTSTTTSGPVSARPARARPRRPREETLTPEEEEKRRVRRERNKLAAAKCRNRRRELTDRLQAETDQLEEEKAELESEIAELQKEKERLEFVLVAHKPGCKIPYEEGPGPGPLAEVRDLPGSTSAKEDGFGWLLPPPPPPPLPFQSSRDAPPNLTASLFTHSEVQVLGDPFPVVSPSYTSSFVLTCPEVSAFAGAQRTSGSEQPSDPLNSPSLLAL
ZTA counter – counter-screen for EBNA-1 inhibitors: inhibitors of Epstein-Barr virus ZTA | ZTA-DNA binding, fluorescence polarization | inhibition, % at 11 µM | 0.15% of 320,000 active | AID 2234; in the data active means inhibition above about 33%
Target sequence (P03206 whole entry, looked up): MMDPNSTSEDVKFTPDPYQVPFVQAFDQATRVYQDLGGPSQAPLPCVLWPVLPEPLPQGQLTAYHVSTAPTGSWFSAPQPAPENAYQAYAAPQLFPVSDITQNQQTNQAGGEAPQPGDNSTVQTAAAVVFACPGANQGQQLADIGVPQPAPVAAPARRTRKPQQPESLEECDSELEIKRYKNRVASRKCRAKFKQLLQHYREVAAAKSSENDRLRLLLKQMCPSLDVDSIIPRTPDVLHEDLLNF
dFosB act-2 – activators of mouse delta FosB DNA binding, confirmation, biochemical, fluorescence polarization, TAMRA-CDK5 oligo, cherry-picked samples. shares compounds with dFosB act-1. 2,400 tested, under 10 active. activation, % at 24.9 µM. purified delta FosB; normalised: neutral wells 0, positive control 100. AID 588690, 2011;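 active means highest replicate activation at or above 34% and every replicate reaching that threshold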;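 further: higher polarization means more probe DNA bound by delta FosB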
* marks the source's active call; other numbers are inactive results. An excerpt weighted towards active compounds, which were near 2.2% of everything screened.

Screening CCOc1cccc(C(=O)Nc2ccc(N3CCCC3)cc2)c1 returned PolyA inh 11, EBNA-1 inh -2, NALP1 yeast inh 16, NALP3 yeast inh 16, dFosB act-1 -2 and ZTA counter 7.
`CCCC(C(=O)NC1CCCC1)N(C(=O)c1snc(C(N)=O)c1N)c1ccc(F)cc1` (configuration not stated) gave PolyA inh -7, NALP1 yeast inh 23, NALP3 yeast inh 11, dFosB act-1 24* and dFosB act-2 2.
`COc1ccc(C2c3[nH]c4ccccc4c3C[C@H]3C(=O)N(C4CCN(Cc5ccccc5)CC4)CC(=O)N23)cc1OC` (some centres not stated) gave PolyA inh -1, EBNA-1 inh 1, NALP1 yeast inh -4, NALP3 yeast inh 18, dFosB act-1 -12 and ZTA counter -1.
COc1ccc(NS(=O)(=O)c2ccc(O)c(NC(=O)c3ccc(S(=O)(=O)N4CCCC4)cc3)c2)cc1 was read as PolyA inh -12, EBNA-1 inh -11, NALP1 yeast inh -3, NALP3 yeast inh -3, dFosB act-1 20*, ZTA counter -5 and dFosB act-2 0.
Cc1ccc(NC(=O)Cn2nc(-c3ccco3)ccc2=O)cc1Cl was read as PolyA inh 3, EBNA-1 inh -7, NALP1 yeast inh 12, NALP3 yeast inh 14, dFosB act-1 78*, ZTA counter -4 and dFosB act-2 0.
Screening CNc1ccc([N+](=O)[O-])cc1-c1nc2ccccc2[nH]c1=O returned PolyA inh -10, EBNA-1 inh 1, NALP1 yeast inh 0, NALP3 yeast inh 12, dFosB act-1 40*, ZTA counter 2 and dFosB act-2 1.
`Cc1cc(C)cc(NC(=O)Cn2nnc(C(=O)NCc3ccc4c(c3)OCO4)c2N)c1` gave PolyA inh 6, EBNA-1 inh -4, NALP1 yeast inh 15, NALP3 yeast inh 12, dFosB act-1 77*, ZTA counter -14 and dFosB act-2 2.
For COc1ccccc1C1CCN(Cc2ccc3ccccc3c2)CC1 the results were PolyA inh -6, EBNA-1 inh 6, NALP1 yeast inh 28, NALP3 yeast inh 19, dFosB act-1 21*, ZTA counter 12 and dFosB act-2 2.
Cc1cn(-c2cc(NC(=O)c3ccc(C)c(NC(=O)c4cccc(-c5cn[nH]c(=O)c5)c4)c3)cc(C(F)(F)F)c2)cn1 was read as PolyA inh 1, EBNA-1 inh 9, NALP1 yeast inh 14, NALP3 yeast inh 8, dFosB act-1 41*, ZTA counter 15 and dFosB act-2 1.
Screening COc1ccccc1/C=C/C(=O)NCC(=O)N/N=C/c1ccc2c(c1)OCO2 returned PolyA inh -2, EBNA-1 inh 9, NALP1 yeast inh 36, NALP3 yeast inh 1, dFosB act-1 0 and ZTA counter -9.
`COc1ccc(NC(=O)c2ccc(NC(=O)CCS(=O)(=O)c3cccs3)cc2)cc1` gave PolyA inh 20, EBNA-1 inh 10, NALP1 yeast inh 9, NALP3 yeast inh 20, dFosB act-1 30*, ZTA counter 0 and dFosB act-2 -4.
`CN(Cc1ccc(Cl)c(Cl)c1)C(=O)C1=CC=CN2CCS(=O)(=O)N=C12` gave NALP3 yeast inh -1, dFosB act-1 -9 and ZTA counter -16.
For CCCCn1c(N)c(N(CCOC)C(=O)c2cccc(S(=O)(=O)N(C)c3ccc(C)cc3)c2)c(=O)[nH]c1=O the results were PolyA inh -8, EBNA-1 inh -4, NALP3 yeast inh 10, dFosB act-1 -7 and ZTA counter 1.
Screening Cc1cccc(Nc2nc(N)nc(-c3oc4ccccc4c3C)n2)c1 returned PolyA inh -7, EBNA-1 inh 0, NALP1 yeast inh 6, NALP3 yeast inh 31, dFosB act-1 78*, ZTA counter 0 and dFosB act-2 -1.
For CCN(CC)S(=O)(=O)c1ccc(OC)c(NC(=O)OCc2ccccc2)c1 the results were PolyA inh 2, EBNA-1 inh 7, NALP1 yeast inh 16, NALP3 yeast inh 23, dFosB act-1 -7 and ZTA counter 8.
`COc1ccc(Cn2nnc(C(=O)Nc3ccc(F)cc3)c2N)cc1` gave PolyA inh 13, EBNA-1 inh 7, NALP1 yeast inh 1, NALP3 yeast inh 17, dFosB act-1 -5 and ZTA counter 12.
`CC(C)(CNC(=O)CCNC(=O)c1ccc(Br)cc1)N1CCOCC1` gave PolyA inh 5, EBNA-1 inh 0, NALP3 yeast inh 7, dFosB act-1 4 and ZTA counter 7.
`Cc1ccc(N2CCN(C(=O)c3cc(-c4ccc(F)cc4)[nH]c3C)CC2C)cc1` (configuration not stated) gave PolyA inh 0, NALP1 yeast inh 12, NALP3 yeast inh -15 and dFosB act-1 -22.
Screening CCOC(=O)c1sc(NC(=O)c2ccc(Cl)s2)cc1C returned PolyA inh 0, EBNA-1 inh -6, NALP3 yeast inh 5, dFosB act-1 -4 and ZTA counter -30.
Cc1cc2oc(C(=O)Nc3ccc(S(=O)(=O)Nc4nccs4)cc3)cc(=O)c2cc1Cl was read as PolyA inh 15, EBNA-1 inh 20, NALP1 yeast inh 28, NALP3 yeast inh -7, dFosB act-1 37*, ZTA counter 5 and dFosB act-2 1.
For O=C(COC(=O)/C=C/c1cccc(Cl)c1)Nc1ccc2[nH]c(=O)[nH]c2c1 the results were PolyA inh 12, EBNA-1 inh 14, NALP3 yeast inh 14, dFosB act-1 27*, ZTA counter 5 and dFosB act-2 0.
For O=C(CSc1nc2sc3c(c2c(=O)n1-c1ccccc1)CCCC3)NCc1ccco1 the results were PolyA inh -4, EBNA-1 inh 5, NALP1 yeast inh 24, NALP3 yeast inh 19, dFosB act-1 52*, ZTA counter -6 and dFosB act-2 8.
CCCn1c(SCC(=O)Nc2nonc2C)nnc1-c1ccoc1C was read as PolyA inh 0, EBNA-1 inh 5, NALP1 yeast inh 3, NALP3 yeast inh -5, dFosB act-1 -2 and ZTA counter 10.
`O=C(CSc1ncnc2c1nnn2Cc1ccccc1F)NCC1CCCO1` (configuration not stated) gave PolyA inh 4, EBNA-1 inh 4, NALP1 yeast inh 8, NALP3 yeast inh 20, dFosB act-1 -2 and ZTA counter -22.
